Measurements reported in ChEMBL document CHEMBL1157539, “Thousands of chemical starting points for antimalarial lead identification” (Nature, 2010).

Key:
Format in all cases: functional
Plasmodium falciparum [1] = assay: GSK_TCMDC: Inhibition of Plasmodium falciparum 3D7 in whole red blood cells, using parasite LDH activity as an index of growth. Test compounds present at 2uM
Plasmodium falciparum [2] = assay: GSK_TCMDC: Inhibition of Plasmodium falciparum Dd2 in whole red blood cells, using parasite LDH activity as an index of growth. Test compounds present at 2uM
HepG2 = assay: GSK_TCMDC: Percent inhibition of human HepG2 cell line. Test compounds present at 10uM.

| Compound | Inhibition (Plasmodium falciparum [1]) | Inhibition (Plasmodium falciparum [2]) | Inhibition (HepG2) |
| --- | --- | --- | --- |
| O=C(Nc1cccc(-c2ccc(-c3nc4cc(F)ccc4[nH]3)cc2)c1)c1cccnc1 | 100% | 92% | 27% |
| COc1cc2c(C3CCN(CC4CCC(NC(=O)/C=C/c5ccc(Cl)c(Cl)c5)CC4)CC3)c[nH]c2cn1 (centres undefined) | 100% | 100% | 44% |
| Cc1c(N)ccc2[nH]c(-c3ccc(N)cc3)nc12 | 97% | 40% | 0% |
| COc1cccc(-c2cccc(-c3ccc(NC(=O)c4ccc([N+](=O)[O-])o4)cc3)n2)c1 | 97% | 94% | 98% |
| CN(c1ccc2c(c1)nc(Nc1ccc(Cl)cc1)n2C)c1ccnc(Nc2ccc(CS(C)(=O)=O)cc2)n1.Cl | 97% | 52% | 91% |
| COc1ccc2c(=O)c(-c3ccc(OC(F)(F)F)cc3)c(C)[nH]c2c1 | 97% | 96% | 0% |
| COc1ccc(-c2ccc(CNCc3ccccc3)cc2)cc1S(=O)(=O)NCCN1CCCC1.O=C(O)C(F)(F)F | 100% | 76% | 36% |
| Cc1nc(C)c(-c2ccc(S(=O)(=O)c3ccc(Cl)cc3)cc2)c(O)c1Cl | 98% | 96% | 0% |
| CCN(C(=O)c1ccc(NC(=O)c2cccs2)cc1)c1nc2c(C)cccc2s1 | 89% | 85% | 24% |
| CCCc1cc(C(=O)N[C@@H](Cc2ccccc2)[C@H](O)CNC(C)C)c(F)c(N2CCCC2=O)c1 | 90% | 22% | 0% |
| CCN(CC)CCNc1ccc(Nc2ccnc3cc4ccccc4cc23)cc1 | 100% | 99% | 36% |
| Cc1cccc(-c2nc3[nH]c(=O)cc(NC(=O)C(C)C)n3n2)c1 | 96% | 93% | 0% |
| CC(C)C[C@H](NC(=O)c1cc2ccccc2s1)C(=O)N[C@H]1CCN(Cc2ccc(OC3CCN(C)C3)c(Cl)c2)C1.O=C(O)C(F)(F)F (some centres undefined) | 97% | 65% | 68% |
| CC(C)C[C@@H](/C=N/N1CCNC1=O)NC(=O)[C@H](CC(C)C)NC(=O)c1ccc(OCCN2CCOCC2)cc1 | 97% | 89% | 21% |
| C[C@@H](Oc1cc(-n2cnc3cc(SCCN4CCN(C)CC4)ccc32)sc1C(N)=O)c1ccccc1Cl | 90% | 65% | 46% |
| CCCN(CCC)CCCCC(C)Nc1c2ccc(Cl)cc2nc2ccc(OC)cc12.Cl (centres undefined) | 100% | 100% | 42% |
| Cc1cccc2nc(-c3ccc(-c4cccc(CNCCN(C)C)c4)cc3)[nH]c12.O=C(O)C(F)(F)F | 100% | 98% | 6% |
| O=C(CC1NC(=O)c2ccccc21)Nc1ccc(-c2ccc(-c3nc4cc(C(F)(F)F)ccc4[nH]3)cc2)cc1 (centres undefined) | 87% | 70% | 39% |
| CCS(=O)(=O)N1CCN(c2nc(-c3ccccc3)nc(COC)c2Cc2ccccc2F)CC1 | 82% | 34% | 0% |
| CC(=O)C1=NN(c2ccc(C)cc2)C(c2cccs2)N1c1ccccc1 (centres undefined) | 89% | 64% | 0% |
| CCc1ccc(C2CCN(CCCCNC(=O)c3ccc(NC(=O)c4ccc(Cl)cc4)cc3)CC2)c(OC(C)=O)c1 | 91% | 100% | 48% |
| CN(C)Cc1cccc(-c2ccc3ccnc(N)c3c2)c1 | 99% | 74% | 21% |
| Br.CCc1c(CCNCCCCCCNCCc2ccc([N+](=O)[O-])cc2)ccc(O)c1O | 94% | 23% | 5% |
| CC(C)COc1cc(C(=O)Nc2cnc3ccccc3c2)ccc1[N+](=O)[O-] | 97% | 56% | 19% |
| CCN(CC)Cc1cc(Nc2c3ccc(Cl)cc3nc3cccc(OC)c23)ccc1O.Cl | 100% | 98% | 8% |
| COc1cc(-c2[nH]c(-c3ccc(OCCN(C)C)cc3)cc2-c2ccncc2)ccc1Cl.Cl | 93% | 33% | 3% |
| CC(=O)Nc1cc(C(=O)Nc2cccc(-c3cccc(-c4nc5cccc(C)c5[nH]4)c3)c2)ccc1C | 100% | 62% | 25% |
| Cc1ccccc1C1CCN(C2CCC(NC(=O)c3ccc(-c4cccs4)s3)CC2)CC1 (centres undefined) | 100% | 54% | 58% |
